Source: PubChem BioAssay (EPA / NIEHS)
Inconclusive results are not listed. The source made the active and inactive calls. The calls were made as follows, unless noted: active = hit-call score of the fitted dose curve at least 0.9, where 1 is the maximum; inactive = score below 0.9.

What was measured:
[1] = CCTE_Shafer_MEA_dev_firing_rate_mean: CCTE's Neural Network Formation Assay for Mean Firing Rate, Shafer Lab (AID 2284031)
Summary of the method: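 Extracellular spike frequency, AUC over DIV 5–12 recordings, in rat cortical neuron MEA cultures dosed from plating; loss direction vs DMSO.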

[2] = CCTE_Shafer_MEA_dev_per_burst_spike_percent: CCTE's Neural Network Formation Assay for Percent of Spikes in a Burst, Shafer Lab (AID 2284032)
Summary of the method: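 Value is trapezoidal AUC over recordings on days 5, 7, 9 and 12 of the well-mean fraction of spikes falling in single-electrode bursts; rat cortical cultures exposed continuously from plating, treatment renewed DIV 5 and 9, fitted downward against DMSO.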

[3] = CCTE_Shafer_MEA_dev_active_electrodes_number: CCTE's Neural Network Formation Assay for Number of Active Electrodes, Shafer Lab (AID 2284040; active = hit-call score of the fitted dose curve at least 0.9, where 1 is the maximum)
Summary of the method: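 Developing rat cortical networks on MEAs, exposed DIV 0–12. Value is the AUC of active-electrode counts (≥5 spikes/min) from days 5, 7, 9, 12, relative to DMSO.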

[4] = CCTE_Shafer_MEA_dev_burst_rate: CCTE's Neural Network Formation Assay for Burst Rate, Shafer Lab (AID 2284042)
Summary of the method: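 Developmental network assay measuring how 12-day exposure of rat cortical neuron cultures alters bursting on extracellular MEA recordings. Values are AUC of well-mean burst rate across four recording days, relative to DMSO vehicle.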

[5] = CCTE_Shafer_MEA_dev_bursting_electrodes_number: CCTE's Neural Network Formation Assay for Number of Bursting Electrodes, Shafer Lab (AID 2284043; active = hit-call score of the fitted dose curve at least 0.9, where 1 is the maximum)
Summary of the method: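 Number of electrodes reaching ≥1 burst every 2 min was recorded at DIV 5, 7, 9 and 12 and collapsed as trapezoidal area under the curve. Cultures were rat cortical neurons on MEA plates, dosed continuously from plating with medium and treatment refreshed on DIV 5 and 9.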

[6] = CCTE_Shafer_MEA_dev_per_burst_interspike_interval: CCTE's Neural Network Formation Assay for Burst Interspike Interval, Shafer Lab (AID 2284044)
Summary of the method: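 Neurons from rat cortex plated onto PEI-coated MEA wells with laminin […] at 1.5 x 10^5 cells/well, then treated from day 0. Media and compound fully replaced on DIV 5 and 9. Extracellular spontaneous firing recorded four times; interspike interval per burst summarised as AUC.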

[7] = CCTE_Shafer_MEA_dev_interburst_interval_mean: CCTE's Neural Network Formation Assay for Mean Interburst Interval, Shafer Lab (AID 2284046);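 also: well-mean interburst interval of bursting electrodes as AUC over four recording days; curve fitted for decrease in interburst interval relative to DMSO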
Summary of the method: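 Network formation assay in primary rat cortical cultures, exposed from DIV 0 to 12. Mean interburst interval per well, integrated as AUC over four recordings.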

[8] = CCTE_Shafer_MEA_dev_inter_network_spike_interval_mean: CCTE's Neural Network Formation Assay for Mean Inter-network Spike Interval, Shafer Lab (AID 2284047)
Summary of the method: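 Compound was given at plating to primary rat cortical neurons and renewed with full medium changes on DIV 5 and 9. Extracellular activity was recorded on days 5, 7, 9, 12; AUC values were fitted for loss relative to DMSO control.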

[9] = CCTE_Shafer_MEA_dev_network_spike_number: CCTE's Neural Network Formation Assay for Number of Network Spikes, Shafer Lab (AID 2284048);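 also: synchronized bursts across electrodes counted on days 5 7 9 12 and integrated as AUC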
Summary of the method: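 Number of network spikes (coordinated firing across electrodes) recorded on days 5, 7, 9 and 12 and summarised as area under the curve. Rat cortical cultures on MEA, continuous compound exposure with full medium/treatment exchange at DIV 5 and 9.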

[10] = CCTE_Shafer_MEA_dev_network_spike_peak: CCTE's Neural Network Formation Assay for Mean Number of Electrodes in Network Spike, Shafer Lab (AID 2284049)
Summary of the method: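 Rat cortical primary culture, 1.5 x 10^5 cells/well, 48-well MEA (16 electrodes/well). Dosing day 0 through DIV 12, full media/compound exchange DIV 5, 9. AxIS adaptive spike detection; AUC over days 5/7/9/12; loss-of-signal vs DMSO.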

[11] = CCTE_Shafer_MEA_dev_network_spike_duration_std: CCTE's Neural Network Formation Assay for Standard Deviation of Network Spike Duration, Shafer Lab (AID 2284052);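 also: area under curve of spike duration SD across recording days 5 to 12; hits are decreases in network spike duration SD versus DMSO vehicle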
Summary of the method: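 Developing networks of rat cortical neurons were exposed over twelve days in vitro on 48-well MEA plates. Trapezoidal AUC of recordings (DIV 5–12) was analysed for signal loss relative to DMSO vehicle.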

[12] = CCTE_Shafer_MEA_dev_per_network_spike_spike_number_mean: CCTE's Neural Network Formation Assay for Mean Number of Spikes in a Network Spike, Shafer Lab (AID 2284053)
Summary of the method: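 First, rat cortical cells (1.5 x 10^5/well) were seeded onto MEA wells; second, dosing began at plating and was refreshed on DIV 5 and 9; finally, network-spike spike counts across DIV 5–12 were summarized as AUC.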

[13] = CCTE_Shafer_MEA_dev_per_network_spike_spike_percent: CCTE's Neural Network Formation Assay for Percent of Spikes in a Network Spike, Shafer Lab (AID 2284054)
Summary of the method: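 Metric: fraction of spikes falling in a 0.05 s window at network-spike peaks. Recordings were made on days 5, 7, 9 and 12 and collapsed by trapezoidal AUC. Cultures were rat cortical neurons on MEA plates, dosed continuously from plating, re-dosed at media changes.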

[14] = UKN2_HCS_IMR90_neural_migration: University of Konstanz (UKN) Leist Lab Neural Crest Cell Migration Assay in human induced IMR90 Pluripotent Stem Cells (UKN2) (AID 2284204); details: actives raise or lower the signal
Summary of the method: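 High-content imaging of calcein-AM and Hoechst stained cells quantifies migration into a stopper-defined gap after 24 h compound exposure. Neural crest cells from IMR90 iPSC migrated 24 h in EGF/FGF N2-S medium before dosing; DMSO baseline.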

[15] = IUF_NPC1b_proliferation_BrdU_72hr: Leibniz Research Institute for Environmental Medicine (IUF) 72-hour Neural Progenitor Cell Bromodeoxyuridine (BrdU) Proliferation Assay (NPC1b) (AID 2284207)
Summary of the method: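 Human fetal cortex-derived (GW 16-19) neural progenitor spheres, 0.25-0.35 mm, one per well in EGF/FGF proliferation medium, exposed to compound for 72 h at 37C, pH 7.2-7.6. BrdU incorporation over the final 16 h read by luminescence ELISA, relative to DMSO.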

[16] = IUF_NPC1a_proliferation_area_72hr: Leibniz Research Institute for Environmental Medicine (IUF) 72-hour Neural Progenitor Cell Proliferation Area Assay (NPC1a) (AID 2284208)
Summary of the method: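 Spheres of 0.3 mm are plated singly in growth-factor medium and exposed from day 0. After three days at 37C and 5% CO2, sphere area is measured by phase contrast imaging, with activity referenced to DMSO.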

[17] = IUF_NPC1_viability_72hr: Viability Assessment at 72 hours in the Leibniz Research Institute for Environmental Medicine (IUF) Neural Progenitor Cell Proliferation Assay (NPC1) (AID 2284209)
Summary of the method: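 Three-day continuous exposure of human neural progenitor spheres under EGF/FGF-driven proliferation; cell viability scored by alamar blue signal versus DMSO.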

[18] = CCTE_Mundy_HCI_Cortical_Synap_Neur_Matur_NeuriteSpotCountPerNeuriteLength: CCTE's Synaptogenesis and Neurite Maturation Assay in rat cortical cells for Neurite Spot Count per Neurite Length, Mundy Lab (AID 2284210)
Summary of the method: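 Synaptophysin spots per unit neurite length, measured by automated imaging of MAP2/synaptophysin/Hoechst-stained neurons. Cultures from rat cortex received chemical at DIV 7 with media change through DIV 12; glial growth arrested by AraC at DIV 5; DMSO baseline.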

[19] = CCTE_Mundy_HCI_Cortical_Synap_Neur_Matur_BPCount: CCTE's Synaptogenesis and Neurite Maturation Assay in rat cortical cells for Branch Point Count, Mundy Lab (AID 2284211)
Summary of the method: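 In this multiplexed morphology assay, cortical cells from rat receive chemicals at DIV 7 and are fixed at DIV 12, then immunostained and imaged; branch points are counted, with DMSO as baseline.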

[20] = CCTE_Mundy_HCI_Cortical_NOG_NeuriteCount: CCTE's Neurite Outgrowth Assay in rat cortical cells for Neurite Count, Mundy Lab (AID 2284212);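 also: cells fixed about two days after chemical exposure began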
Summary of the method: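 Rat cortical primary cells; compound added 2 h post-plating, 1/10 dilution of working solution. Anti-betaIII-tubulin/AF488 ICC; ArrayScan neurite count vs DMSO.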

[21] = CCTE_Mundy_HCI_Cortical_NOG_NeuriteLength: CCTE's Neurite Outgrowth Assay in rat cortical cells for Neurite Length, Mundy Lab (AID 2284213)
Summary of the method: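 First, rat primary cortical cells were plated and, 2 h later, given test chemical as a 1/10 dilution. Finally, βIII-tubulin immunostaining enabled automated imaging of neurite length.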

Measured: AC50

Cc1[nH]n(C)c(=O)c1C(=O)c1ccc(C(F)(F)F)cc1S(C)(=O)=O
active: [15] 43.4 µM
inactive: all other assays above
